This is a sample that favours compounds with a hit; in the whole collection about 5.6% have one here.
PfM18AAP inh: blocks P. falciparum M18 aspartyl aminopeptidase | recombinant PfM18AAP, H-Glu-NHMec fluorogenic cleavage | inhibition, % at 7.35 µM | hit rate 1.2% among 290,000 | AID 1822;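 active = inhibition above the campaign mean inhibition over all tested compounds plus 3 SD, cut at about 28% in these data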;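 note: 0% = plate median of test compound wells and 100% = 2 mM ZnCl2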
ALR inh: human ALR oxidase inhibition via reduced H2O2; purified ALR, DTT oxidation, H2O2 HRP-luminol luminescence; inhibition, % (test concentration not listed); hit rate 3.8% among 290,000; AID 485317;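 active = mean replicate inhibition above about 79%, with every replicate also reaching it, limit read from the data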
Target sequence (P55789 whole entry, looked up): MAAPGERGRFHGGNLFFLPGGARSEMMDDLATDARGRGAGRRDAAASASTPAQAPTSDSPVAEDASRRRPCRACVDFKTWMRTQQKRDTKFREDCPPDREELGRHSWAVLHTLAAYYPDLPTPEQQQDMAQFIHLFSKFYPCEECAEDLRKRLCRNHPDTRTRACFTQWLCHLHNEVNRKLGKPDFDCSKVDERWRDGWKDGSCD
PfGluPho inh: PfG6PD (Plasmodium falciparum) enzyme inhibition | PfGluPho enzyme, NADPH resazurin-diaphorase fluorescence | inhibition, % at 20 µM | hit rate 0.78% among 350,000;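 active = inhibition reaching at least a set limit at 20 µM in the primary screen, cut at about 59% in these data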;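 note: 0% = DMSO wells with substrate and 100% = DMSO wells lacking glucose-6-phosphate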
H9c2 protect: protects H9c2 cardiomyocytes from peroxide injury; protection from H2O2 cell death, % at 20 µM; hit rate 0.63% among 360,000; H2O2 injury protection, ATPLite, 2 h; AID 588492;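 active = compounds giving at least 50% protection of heart cells from peroxide-induced death in the single-dose screen, raw or plate-pattern-corrected value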;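 note: 0% = DMSO wells with peroxide and 100% = DMSO wells without peroxide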
PHOSPHO1 block: inhibitors of human PHOSPHO1 phosphatase. hit rate 1.1% among 290,000. inhibition, % at 13.3 µM. Q8TCT1. recombinant PHOSPHO1, absorbance phosphatase assay; in the data active = inhibition above about 60%
Target sequence (Q8TCT1 whole entry, looked up): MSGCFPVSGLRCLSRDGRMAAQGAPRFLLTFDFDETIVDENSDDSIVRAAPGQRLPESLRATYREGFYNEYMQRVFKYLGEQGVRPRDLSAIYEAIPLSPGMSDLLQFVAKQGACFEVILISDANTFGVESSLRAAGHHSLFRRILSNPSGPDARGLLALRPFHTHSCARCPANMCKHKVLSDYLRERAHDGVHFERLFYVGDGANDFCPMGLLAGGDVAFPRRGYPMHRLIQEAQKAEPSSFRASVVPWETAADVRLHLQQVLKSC
PfGluPho conf: confirmation of Plasmodium falciparum G6PD inhibitors; shares compounds with PfGluPho inh; recombinant PfGluPho, NADPH-diaphorase-resazurin fluorescence; inhibition, % at 20 µM; hit rate 34% among 2,400;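 active = inhibition of at least 50% at 20 µM in any single replicate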;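 note: 0% = DMSO with substrate and 100% = DMSO lacking glucose-6-phosphate substrate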
Diaph ctr 10uM: inhibits diaphorase or oxidizes, flagging false PfG6PD hits. shares compounds with PfGluPho inh. hit rate 39% among 820. diaphorase-coupled resazurin reduction, fluorescence, NADPH 10 uM. inhibition, % at 20 µM;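 active = average inhibition reaching 50% or more with the compound at 20 µM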;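 note: resorufin red fluorescence formed as diaphorase reduces resazurin using NADPH; 0% = DMSO with enzyme and 100% = DMSO without enzyme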
Diaphorase 30uM: inhibits diaphorase or oxidizes, flagging false PfG6PD hits. shares compounds with PfGluPho inh. Diaphorase/resazurin coupled assay, resorufin fluorescence, 30 uM NADPH. inhibition, % at 20 µM. hit rate 29% among 820;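 active = inhibition averaging 50% or more, tested at 20 µM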;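 note: 0% = DMSO with enzyme and 100% = DMSO wells lacking diaphorase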
Active calls of the source: *; / = no result given.

SMILES | PfM18AAP inh | ALR inh | PfGluPho inh | H9c2 protect | PHOSPHO1 block | PfGluPho conf | others
O=[N+]([O-])c1ccc2nc(-c3ccncc3)[nH]c2c1 | 3 | -8 | 35 | -6 | -23 | /
COc1ccc(CSCC(=O)N/N=C/c2ccccc2OCc2ccccc2)cc1 | 6 | -4 | 89* | 1 | 26 | 20
O=C(CCC(=O)Nc1ccc(F)cc1)N/N=C/c1cccc(Br)c1 | 4 | -18 | 113* | -4 | 42 | 75* | Diaph ctr 10uM=66*;Diaphorase 30uM=59*
COc1ccc(CNC(=O)Cc2cn(C)c3ccccc23)c(OC)c1 | -11 | 0 | 79* | 15 | / | 55* | Diaph ctr 10uM=49;Diaphorase 30uM=52*
CC1(c2ccccc2)NC(=O)N(CC(=O)NNC(=O)c2cccc(Cl)c2)C1=O (stereo not given) | / | 10 | -20 | -4 | / | /
Cc1cc(C(=O)CSc2nnc(-c3ccccc3)n2C)c(C)n1C | 3 | 6 | 8 | 1 | 24 | /
Cc1ccc(CNC(=O)CCc2nnc3ccc(N4CCC5(CC4)OCCO5)nn23)cc1 | 1 | -10 | 8 | -3 | 4 | /
O=C(Nc1ccccc1N1CCCC1)C1CCCO1 (stereo not given) | / | / | -1 | 3 | / | /
CCOc1cccc(CNc2ccc(O)cc2)c1OCc1ccc(Cl)cc1Cl | 3 | 17 | 69* | -16 | 2 | 26
C=CCOc1c(Cl)cc(CNc2ccc3[nH]c(=O)[nH]c3c2)cc1OC | -32 | 98* | 64* | 10 | 2 | 58* | Diaph ctr 10uM=21;Diaphorase 30uM=18
O=C(NCCO)c1ccc(Cl)c(Cl)c1 | 3 | 1 | 6 | 5 | 6 | /
CN(C(=O)c1cnc(N2CCN(c3ncccn3)CC2)c2ccccc12)c1ccc(Cl)cc1 | -3 | -7 | 98* | 11 | 30 | 35
CN(CCO)c1cc(Sc2nc3ccccc3s2)c2nonc2c1[N+](=O)[O-] | -15 | 6 | 88* | -23 | -8 | 70* | Diaph ctr 10uM=4;Diaphorase 30uM=-12
O=C(Cc1ccccc1)NCc1n[nH]c(=S)n1-c1ccccc1 | 18 | 4 | 20 | 1 | 11 | /
O=C(CN1CCC(C(=O)c2ccc(F)cc2)CC1)Nc1ccc(F)cc1 | -6 | -1 | 0 | -1 | -26 | /
CCCN(Cc1cc2ccc(C)cc2[nH]c1=O)C(=O)c1ccccn1 | -9 | -11 | 96* | 4 | 18 | 69* | Diaph ctr 10uM=50*;Diaphorase 30uM=50*
CC(C)Oc1cccc(C(=O)C2CCCN(Cc3cnc(N4CCCC4)s3)C2)c1 (stereo not given) | 3 | -1 | 0 | -11 | 37 | /
CN1c2cccc3cccc(c23)N(C)C1(C)C | 10 | 87* | 71* | -3 | 15 | 39
Cc1cc(C)c2c(=O)n(CC(=O)Nc3cccc(F)c3)sc2n1 | 65* | / | 110* | -30 | -49 | 94* | Diaph ctr 10uM=-3;Diaphorase 30uM=0
O=C(CC1(CC(=O)N2CCOCC2)CCCC1)Nc1ccccc1 | / | -20 | 3 | 5 | / | /
COc1ccc(CNC(=O)c2sc(=S)n(-c3ccc(OC)cc3)c2N)cc1 | 4 | -6 | 63* | 6 | 95* | -1
O=C(COc1ccccc1)NCC(=O)N/N=C/c1cc(Br)ccc1OCc1ccccc1 | -4 | 0 | 81* | 9 | -7 | 29
NS(=O)(=O)c1ccc(N/N=C/c2ccc(O)c(O)c2O)c([N+](=O)[O-])c1 | 50* | / | 87* | 2 | 29 | 70* | Diaph ctr 10uM=5;Diaphorase 30uM=-3
O=S(=O)(c1cccs1)N1CCCCC1 | / | / | 9 | 4 | / | /
Cc1cccc(-n2c(N)cc(=O)nc2SCC(=O)Nc2nnc(CC(C)C)s2)c1 | 3 | / | / | / | 11 | /
SMILES | PfM18AAP inh | ALR inh | PfGluPho inh | H9c2 protect | PHOSPHO1 block | PfGluPho conf | others
Cc1c(Cl)cccc1N=C1NC(=O)CS1 | / | / | 66* | 3 | / | 43
Cc1sc(NC(=O)c2ccco2)nc1-c1ccc2c(c1)CC(C)N2C(=O)C1CC1 (stereo not given) | 12 | -20 | 38 | 13 | 47 | /
COc1cc(C(O)c2nc(-c3cccc(C(C)C)c3)cs2)ccc1F (stereo not given) | / | / | / | -8 | / | /
Oc1ccc(/C=N/N=C(c2ccccc2)c2ccccc2)c(O)c1O | 24 | 98* | 75* | 85* | -3 | 73* | Diaph ctr 10uM=51*;Diaphorase 30uM=35
CCn1c(=S)sc2c(=O)n(CC(=O)Nc3cccc(Cl)c3)c(C)nc21 | -3 | -17 | -3 | -5 | 2 | /
COc1ccc(-c2oc3cc(O)c(OC)c(O)c3c(=O)c2OC)cc1 | / | 23 | 2 | -2 | 22 | /
Cc1nn(-c2ccc(N3CCCCC3)nn2)c(C)c1CCC(=O)Nc1ccc(F)c(F)c1 | 1 | -7 | -7 | -4 | -10 | /
Nc1cc2nc3ccccc3oc-2cc1=O | 23 | 11 | 74* | -15 | 43 | 19
C=CCn1c(SCC(=O)NCCCC)nc2scc(-c3ccco3)c2c1=O | -25 | 53 | 46 | 22 | 3 | /
O=C1/C(=C/Nc2cccc([N+](=O)[O-])c2)CCc2ccccc21 | 10 | -12 | 67* | -7 | -39 | 35
Cc1ccccc1S(=O)(=O)NC(=O)C1(C)CCN1C(=O)C1(c2ccc(Cl)cc2)CCC1 (stereo not given) | / | / | / | -1 | / | /
Nc1cc(Br)cc2c1[nH]c(=O)c1ccccc12 | / | / | 1 | 46 | / | /
COc1ccc(CNC(=O)c2c(C)oc3c2C(=O)c2ccccc2C3=O)cc1 | -6 | -52 | 31 | -13 | -1 | /
C/C(Cn1nnc([N+](=O)[O-])n1)=N\NC(=O)c1ccc(Cl)c(Cl)c1 | -2 | -23 | 83* | 12 | 30 | 77* | Diaph ctr 10uM=45;Diaphorase 30uM=34
COc1ccccc1/C=N/NC(=O)CCSc1ccccc1 | -8 | -33 | 63* | -2 | -10 | 72* | Diaph ctr 10uM=65*;Diaphorase 30uM=67*
CC(C)(C)c1ccc(C(=O)Nc2ccc(F)cc2)s1 | 11 | 17 | 86* | -15 | 32 | 7
Cc1csc(NC(=O)c2cc3c(s2)CCCCC3)n1 | -10 | 26 | 77* | -36 | -6 | 10
O=C(O)/C(=C\c1ccccc1Cl)c1ccc(S(=O)(=O)N2CCCCC2)s1 | 4 | 2 | -26 | -3 | -23 | /
C=CCSC1=N/C(=C\c2sccc2C)C(=O)S1 | -1 | 53 | -16 | -11 | 44 | /
O=C(/C=C/c1ccccc1)Nc1cccc(S(=O)(=O)Nc2ccccc2F)c1 | 2 | 3 | 71* | -3 | -16 | 46
O=C(NCC1CCCO1)C(c1ccco1)N(Cc1ccc(F)cc1)C(=O)CN1C(=O)c2ccccc2S1(=O)=O (stereo not given) | 7 | -3 | 1 | -3 | 32 | /
CCN(C[C@H]1N[C@@](C)(C(=O)OC)[C@H]2C(=O)N(Cc3ccccc3)C(=O)[C@@H]12)S(=O)(=O)c1ccc(OC)cc1 | / | / | -4 | 11 | / | /
Cc1nc(CSc2nnc(N)s2)cs1 | -3 | 8 | -1 | 2 | -8 | /
CCN(CC)CCn1c2c(c(SCC(=O)Nc3ccccc3Cl)nc1=O)CCCC2 | / | -16 | -5 | 0 | / | /

Screening results deposited in PubChem by several laboratories.
